Assay results taken from ChEMBL document CHEMBL2218924, “A broad activity screen in support of a chemogenomic map for kinase signalling research and drug discovery” (Biochem J, 2013).

What was measured:
[1] = biological target: T1, Ephrin type-A receptor 3 (Homo sapiens) (UniProt P29320); settings: at 10 µM
T1 sequence (whole entry): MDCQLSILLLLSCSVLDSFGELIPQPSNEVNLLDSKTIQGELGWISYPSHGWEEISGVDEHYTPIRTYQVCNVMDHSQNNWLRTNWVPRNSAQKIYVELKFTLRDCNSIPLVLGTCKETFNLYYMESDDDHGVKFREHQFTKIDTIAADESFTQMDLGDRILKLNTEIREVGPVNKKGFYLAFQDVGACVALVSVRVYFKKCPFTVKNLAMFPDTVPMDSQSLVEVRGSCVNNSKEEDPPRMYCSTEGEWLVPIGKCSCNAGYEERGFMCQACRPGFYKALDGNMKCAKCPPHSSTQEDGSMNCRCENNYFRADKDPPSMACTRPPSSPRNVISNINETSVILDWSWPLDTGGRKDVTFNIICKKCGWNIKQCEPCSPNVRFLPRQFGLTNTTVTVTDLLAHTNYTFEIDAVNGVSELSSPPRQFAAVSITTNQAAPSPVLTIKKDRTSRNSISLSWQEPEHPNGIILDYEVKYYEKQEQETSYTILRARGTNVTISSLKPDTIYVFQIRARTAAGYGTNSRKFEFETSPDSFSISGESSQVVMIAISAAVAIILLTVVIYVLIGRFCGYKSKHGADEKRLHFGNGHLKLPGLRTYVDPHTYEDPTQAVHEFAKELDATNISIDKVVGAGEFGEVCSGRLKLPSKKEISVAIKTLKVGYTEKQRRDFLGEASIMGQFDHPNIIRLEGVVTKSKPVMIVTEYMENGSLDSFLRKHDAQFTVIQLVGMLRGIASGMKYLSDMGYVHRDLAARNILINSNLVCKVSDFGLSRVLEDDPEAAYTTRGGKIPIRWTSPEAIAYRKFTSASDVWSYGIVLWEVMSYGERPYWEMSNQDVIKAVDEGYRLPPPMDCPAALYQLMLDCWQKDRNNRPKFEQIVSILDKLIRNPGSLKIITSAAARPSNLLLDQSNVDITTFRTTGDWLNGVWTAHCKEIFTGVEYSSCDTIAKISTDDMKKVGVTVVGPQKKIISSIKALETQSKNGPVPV

[2] = biological target: Ephrin type-A receptor 4 (Homo sapiens) (UniProt P54764); settings: at 10 µM
[3] = biological target: Ephrin type-A receptor 5 (Homo sapiens) (UniProt P54756); settings: at 1 µM
[4] = biological target: Ephrin type-A receptor 5 (Homo sapiens) (UniProt P54756); settings: at 10 µM
[5] = biological target: Ephrin type-A receptor 7 (Homo sapiens) (UniProt Q15375); settings: at 1 µM
[6] = biological target: Ephrin type-A receptor 7 (Homo sapiens) (UniProt Q15375); settings: at 10 µM
[7] = biological target: T2, Ephrin type-A receptor 8 (Homo sapiens) (UniProt P29322); settings: at 1 µM
T2 sequence (whole entry): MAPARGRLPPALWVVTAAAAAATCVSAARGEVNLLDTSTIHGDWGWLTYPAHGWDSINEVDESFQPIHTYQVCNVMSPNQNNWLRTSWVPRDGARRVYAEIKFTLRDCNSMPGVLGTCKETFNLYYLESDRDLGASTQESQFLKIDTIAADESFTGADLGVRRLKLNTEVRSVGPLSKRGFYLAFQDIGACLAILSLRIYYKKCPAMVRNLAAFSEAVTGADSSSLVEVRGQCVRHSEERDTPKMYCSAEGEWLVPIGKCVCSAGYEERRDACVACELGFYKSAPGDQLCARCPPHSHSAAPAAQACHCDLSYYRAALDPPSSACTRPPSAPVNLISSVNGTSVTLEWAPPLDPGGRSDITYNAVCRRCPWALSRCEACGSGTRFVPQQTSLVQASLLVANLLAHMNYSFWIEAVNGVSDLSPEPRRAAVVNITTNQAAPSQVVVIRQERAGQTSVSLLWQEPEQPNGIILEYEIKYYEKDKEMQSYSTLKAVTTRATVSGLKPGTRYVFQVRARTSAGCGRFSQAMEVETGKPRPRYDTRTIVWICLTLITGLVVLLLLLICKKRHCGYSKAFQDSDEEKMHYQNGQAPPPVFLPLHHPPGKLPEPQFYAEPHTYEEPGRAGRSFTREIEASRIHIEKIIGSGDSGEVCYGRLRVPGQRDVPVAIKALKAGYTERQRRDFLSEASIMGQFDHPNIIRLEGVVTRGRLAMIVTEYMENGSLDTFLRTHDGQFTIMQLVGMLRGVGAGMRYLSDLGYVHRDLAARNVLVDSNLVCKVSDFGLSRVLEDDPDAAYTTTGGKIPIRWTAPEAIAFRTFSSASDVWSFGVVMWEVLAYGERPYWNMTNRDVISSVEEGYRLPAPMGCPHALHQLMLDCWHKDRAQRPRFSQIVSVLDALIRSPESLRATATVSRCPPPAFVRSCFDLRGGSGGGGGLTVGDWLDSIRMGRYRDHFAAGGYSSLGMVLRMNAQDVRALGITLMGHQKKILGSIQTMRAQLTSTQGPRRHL

[8] = biological target: T2, Ephrin type-A receptor 8 (Homo sapiens); settings: at 10 µM
[9] = biological target: T3, Ephrin type-B receptor 1 (Homo sapiens) (UniProt P54762); settings: at 1 µM
T3 sequence (whole entry): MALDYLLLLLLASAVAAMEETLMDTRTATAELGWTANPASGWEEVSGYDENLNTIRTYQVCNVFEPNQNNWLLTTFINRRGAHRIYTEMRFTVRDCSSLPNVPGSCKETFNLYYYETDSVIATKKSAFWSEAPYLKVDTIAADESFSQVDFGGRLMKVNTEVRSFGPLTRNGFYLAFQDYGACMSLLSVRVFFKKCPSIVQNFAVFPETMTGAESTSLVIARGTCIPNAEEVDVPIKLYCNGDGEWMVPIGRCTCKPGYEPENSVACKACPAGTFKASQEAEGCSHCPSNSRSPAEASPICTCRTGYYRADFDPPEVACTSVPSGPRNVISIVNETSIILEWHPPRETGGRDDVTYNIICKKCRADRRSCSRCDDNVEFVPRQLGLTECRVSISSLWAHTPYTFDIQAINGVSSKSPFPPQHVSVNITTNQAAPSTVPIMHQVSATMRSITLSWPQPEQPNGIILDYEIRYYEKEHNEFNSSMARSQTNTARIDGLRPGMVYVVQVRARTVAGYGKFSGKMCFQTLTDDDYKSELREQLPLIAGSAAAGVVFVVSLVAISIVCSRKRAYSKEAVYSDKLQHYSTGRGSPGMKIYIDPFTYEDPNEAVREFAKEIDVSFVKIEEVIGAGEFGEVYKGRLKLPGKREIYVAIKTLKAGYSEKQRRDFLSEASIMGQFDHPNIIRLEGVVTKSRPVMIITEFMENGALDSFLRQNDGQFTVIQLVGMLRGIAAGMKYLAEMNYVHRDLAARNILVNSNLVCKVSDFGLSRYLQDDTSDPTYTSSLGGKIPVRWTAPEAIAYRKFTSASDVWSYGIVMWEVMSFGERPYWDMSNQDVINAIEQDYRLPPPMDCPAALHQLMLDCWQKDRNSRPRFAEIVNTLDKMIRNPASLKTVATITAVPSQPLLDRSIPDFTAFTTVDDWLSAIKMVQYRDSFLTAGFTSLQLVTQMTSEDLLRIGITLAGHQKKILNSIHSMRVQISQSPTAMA

[10] = biological target: T3, Ephrin type-B receptor 1 (Homo sapiens); settings: at 10 µM
[11] = biological target: T4, Ephrin type-B receptor 3 (Homo sapiens) (UniProt P54753); settings: at 1 µM
T4 sequence (whole entry): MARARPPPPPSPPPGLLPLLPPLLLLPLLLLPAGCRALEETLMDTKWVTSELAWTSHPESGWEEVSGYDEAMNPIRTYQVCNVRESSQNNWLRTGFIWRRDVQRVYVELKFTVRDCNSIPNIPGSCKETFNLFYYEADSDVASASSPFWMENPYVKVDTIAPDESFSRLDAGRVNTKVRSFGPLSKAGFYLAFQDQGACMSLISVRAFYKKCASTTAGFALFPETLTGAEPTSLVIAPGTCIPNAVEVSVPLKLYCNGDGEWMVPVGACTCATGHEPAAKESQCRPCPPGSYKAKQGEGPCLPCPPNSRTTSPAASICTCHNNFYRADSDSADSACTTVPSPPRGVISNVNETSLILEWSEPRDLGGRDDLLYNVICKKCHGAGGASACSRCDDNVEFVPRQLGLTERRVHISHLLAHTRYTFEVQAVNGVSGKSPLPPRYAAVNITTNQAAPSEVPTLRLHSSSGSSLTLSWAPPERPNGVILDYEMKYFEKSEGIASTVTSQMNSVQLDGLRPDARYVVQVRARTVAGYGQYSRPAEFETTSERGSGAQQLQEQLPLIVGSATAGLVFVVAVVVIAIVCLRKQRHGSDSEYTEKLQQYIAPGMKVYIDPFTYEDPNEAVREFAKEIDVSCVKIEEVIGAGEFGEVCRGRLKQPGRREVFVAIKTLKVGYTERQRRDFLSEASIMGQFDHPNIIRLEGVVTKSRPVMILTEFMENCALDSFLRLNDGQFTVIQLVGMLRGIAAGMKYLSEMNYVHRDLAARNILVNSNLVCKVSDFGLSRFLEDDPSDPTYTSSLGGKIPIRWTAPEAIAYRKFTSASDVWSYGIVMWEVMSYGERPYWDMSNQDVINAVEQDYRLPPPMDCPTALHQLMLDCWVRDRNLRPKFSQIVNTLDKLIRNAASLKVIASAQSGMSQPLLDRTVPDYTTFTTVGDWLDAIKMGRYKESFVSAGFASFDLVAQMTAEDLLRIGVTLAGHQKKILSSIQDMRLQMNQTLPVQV

[12] = biological target: T4, Ephrin type-B receptor 3 (Homo sapiens); settings: at 10 µM
[13] = biological target: T5, Ephrin type-B receptor 4 (Homo sapiens) (UniProt P54760); settings: at 1 µM
T5 sequence (whole entry): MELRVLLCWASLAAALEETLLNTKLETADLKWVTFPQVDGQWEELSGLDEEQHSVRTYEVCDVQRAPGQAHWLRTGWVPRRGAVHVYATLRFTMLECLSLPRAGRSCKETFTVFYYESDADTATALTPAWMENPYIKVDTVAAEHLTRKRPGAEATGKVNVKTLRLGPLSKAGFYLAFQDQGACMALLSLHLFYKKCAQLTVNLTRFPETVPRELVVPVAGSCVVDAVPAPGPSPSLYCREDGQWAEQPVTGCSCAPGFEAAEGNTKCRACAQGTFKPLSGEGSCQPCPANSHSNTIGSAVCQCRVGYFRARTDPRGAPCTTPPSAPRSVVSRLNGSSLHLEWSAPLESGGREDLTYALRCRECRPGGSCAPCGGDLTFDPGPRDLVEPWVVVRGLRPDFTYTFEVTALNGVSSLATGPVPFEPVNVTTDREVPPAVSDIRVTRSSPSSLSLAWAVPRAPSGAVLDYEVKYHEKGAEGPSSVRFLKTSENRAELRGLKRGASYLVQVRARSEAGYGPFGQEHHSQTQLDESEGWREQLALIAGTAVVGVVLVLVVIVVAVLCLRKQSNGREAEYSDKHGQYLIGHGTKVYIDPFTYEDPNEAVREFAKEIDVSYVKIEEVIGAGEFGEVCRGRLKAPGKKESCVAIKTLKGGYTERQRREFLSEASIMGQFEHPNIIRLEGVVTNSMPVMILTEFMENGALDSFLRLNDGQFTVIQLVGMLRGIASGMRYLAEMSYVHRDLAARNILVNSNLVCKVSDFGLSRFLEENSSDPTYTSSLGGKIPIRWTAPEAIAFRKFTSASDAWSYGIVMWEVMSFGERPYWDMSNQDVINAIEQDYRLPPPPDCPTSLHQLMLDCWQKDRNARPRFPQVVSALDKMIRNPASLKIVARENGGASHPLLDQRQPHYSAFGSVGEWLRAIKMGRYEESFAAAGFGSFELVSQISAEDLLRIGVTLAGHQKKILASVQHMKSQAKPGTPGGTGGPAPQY

[14] = biological target: T5, Ephrin type-B receptor 4 (Homo sapiens); settings: at 10 µM
[15] = biological target: Receptor tyrosine-protein kinase erbB-4 (Homo sapiens) (UniProt Q15303); settings: at 1 µM
[16] = biological target: Receptor tyrosine-protein kinase erbB-4 (Homo sapiens) (UniProt Q15303); settings: at 10 µM

Ephrin type-A receptor 5 (Homo sapiens), sequence (P54756 whole entry): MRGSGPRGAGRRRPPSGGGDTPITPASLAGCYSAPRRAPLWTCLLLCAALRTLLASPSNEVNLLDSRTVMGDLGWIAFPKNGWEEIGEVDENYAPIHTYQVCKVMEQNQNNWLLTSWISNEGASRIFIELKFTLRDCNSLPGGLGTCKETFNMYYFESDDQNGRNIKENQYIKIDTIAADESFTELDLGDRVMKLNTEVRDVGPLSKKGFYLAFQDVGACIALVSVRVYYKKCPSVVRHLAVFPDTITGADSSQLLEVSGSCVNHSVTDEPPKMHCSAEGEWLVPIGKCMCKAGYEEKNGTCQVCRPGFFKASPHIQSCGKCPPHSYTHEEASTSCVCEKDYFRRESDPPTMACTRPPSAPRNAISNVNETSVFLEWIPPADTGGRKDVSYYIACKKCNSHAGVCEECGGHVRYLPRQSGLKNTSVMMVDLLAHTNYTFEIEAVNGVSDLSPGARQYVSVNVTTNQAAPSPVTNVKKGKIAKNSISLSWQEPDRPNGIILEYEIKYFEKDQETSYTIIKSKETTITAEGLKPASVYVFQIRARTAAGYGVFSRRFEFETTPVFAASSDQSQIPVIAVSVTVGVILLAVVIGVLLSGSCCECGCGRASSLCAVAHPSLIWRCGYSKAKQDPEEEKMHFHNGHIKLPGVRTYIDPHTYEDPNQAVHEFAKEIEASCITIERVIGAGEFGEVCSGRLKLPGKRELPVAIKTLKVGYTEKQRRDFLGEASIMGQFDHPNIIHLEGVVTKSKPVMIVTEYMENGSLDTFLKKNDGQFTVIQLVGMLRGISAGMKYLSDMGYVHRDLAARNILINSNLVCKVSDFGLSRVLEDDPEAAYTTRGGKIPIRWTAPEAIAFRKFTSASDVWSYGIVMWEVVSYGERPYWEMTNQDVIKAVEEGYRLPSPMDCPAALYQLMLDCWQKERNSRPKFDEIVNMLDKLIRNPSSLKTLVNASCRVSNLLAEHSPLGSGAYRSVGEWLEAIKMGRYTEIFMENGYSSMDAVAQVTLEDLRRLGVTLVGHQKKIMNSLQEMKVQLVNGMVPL
Receptor tyrosine-protein kinase erbB-4 (Homo sapiens), sequence (Q15303 whole entry): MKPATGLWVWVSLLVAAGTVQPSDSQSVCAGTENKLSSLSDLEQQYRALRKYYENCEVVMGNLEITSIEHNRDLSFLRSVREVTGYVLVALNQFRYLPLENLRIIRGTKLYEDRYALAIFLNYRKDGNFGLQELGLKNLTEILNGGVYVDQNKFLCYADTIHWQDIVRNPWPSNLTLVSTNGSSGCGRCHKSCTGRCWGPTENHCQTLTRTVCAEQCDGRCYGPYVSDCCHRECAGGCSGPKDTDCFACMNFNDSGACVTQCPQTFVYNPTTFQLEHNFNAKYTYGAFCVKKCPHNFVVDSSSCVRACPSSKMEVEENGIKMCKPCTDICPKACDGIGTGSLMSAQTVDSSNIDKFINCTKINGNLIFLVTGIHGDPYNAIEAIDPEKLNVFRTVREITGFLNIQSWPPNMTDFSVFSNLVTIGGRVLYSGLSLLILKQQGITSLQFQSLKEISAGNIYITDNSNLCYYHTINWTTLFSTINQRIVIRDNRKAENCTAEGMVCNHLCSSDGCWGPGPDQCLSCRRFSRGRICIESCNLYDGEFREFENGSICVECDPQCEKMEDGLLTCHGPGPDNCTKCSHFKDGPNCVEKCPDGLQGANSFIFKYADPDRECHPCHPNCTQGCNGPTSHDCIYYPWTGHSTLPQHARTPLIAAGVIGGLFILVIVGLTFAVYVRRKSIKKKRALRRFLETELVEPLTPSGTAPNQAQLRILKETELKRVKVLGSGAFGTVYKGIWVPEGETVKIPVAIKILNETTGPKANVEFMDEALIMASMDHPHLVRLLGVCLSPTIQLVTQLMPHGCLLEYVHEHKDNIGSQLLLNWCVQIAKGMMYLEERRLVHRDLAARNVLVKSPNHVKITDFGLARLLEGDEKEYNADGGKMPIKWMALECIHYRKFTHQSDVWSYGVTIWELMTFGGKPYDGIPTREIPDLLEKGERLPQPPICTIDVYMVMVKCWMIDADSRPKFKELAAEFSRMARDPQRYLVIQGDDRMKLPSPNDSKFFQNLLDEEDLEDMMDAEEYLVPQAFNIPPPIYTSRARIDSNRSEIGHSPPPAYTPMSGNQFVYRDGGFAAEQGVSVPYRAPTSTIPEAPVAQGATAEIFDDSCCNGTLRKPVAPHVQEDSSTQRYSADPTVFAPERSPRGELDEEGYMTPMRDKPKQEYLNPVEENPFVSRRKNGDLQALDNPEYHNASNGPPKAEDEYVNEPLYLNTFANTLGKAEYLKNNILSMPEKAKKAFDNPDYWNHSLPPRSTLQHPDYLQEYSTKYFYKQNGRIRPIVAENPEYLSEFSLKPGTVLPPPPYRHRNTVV
Ephrin type-A receptor 7 (Homo sapiens), sequence (Q15375 28-998 limits assumed): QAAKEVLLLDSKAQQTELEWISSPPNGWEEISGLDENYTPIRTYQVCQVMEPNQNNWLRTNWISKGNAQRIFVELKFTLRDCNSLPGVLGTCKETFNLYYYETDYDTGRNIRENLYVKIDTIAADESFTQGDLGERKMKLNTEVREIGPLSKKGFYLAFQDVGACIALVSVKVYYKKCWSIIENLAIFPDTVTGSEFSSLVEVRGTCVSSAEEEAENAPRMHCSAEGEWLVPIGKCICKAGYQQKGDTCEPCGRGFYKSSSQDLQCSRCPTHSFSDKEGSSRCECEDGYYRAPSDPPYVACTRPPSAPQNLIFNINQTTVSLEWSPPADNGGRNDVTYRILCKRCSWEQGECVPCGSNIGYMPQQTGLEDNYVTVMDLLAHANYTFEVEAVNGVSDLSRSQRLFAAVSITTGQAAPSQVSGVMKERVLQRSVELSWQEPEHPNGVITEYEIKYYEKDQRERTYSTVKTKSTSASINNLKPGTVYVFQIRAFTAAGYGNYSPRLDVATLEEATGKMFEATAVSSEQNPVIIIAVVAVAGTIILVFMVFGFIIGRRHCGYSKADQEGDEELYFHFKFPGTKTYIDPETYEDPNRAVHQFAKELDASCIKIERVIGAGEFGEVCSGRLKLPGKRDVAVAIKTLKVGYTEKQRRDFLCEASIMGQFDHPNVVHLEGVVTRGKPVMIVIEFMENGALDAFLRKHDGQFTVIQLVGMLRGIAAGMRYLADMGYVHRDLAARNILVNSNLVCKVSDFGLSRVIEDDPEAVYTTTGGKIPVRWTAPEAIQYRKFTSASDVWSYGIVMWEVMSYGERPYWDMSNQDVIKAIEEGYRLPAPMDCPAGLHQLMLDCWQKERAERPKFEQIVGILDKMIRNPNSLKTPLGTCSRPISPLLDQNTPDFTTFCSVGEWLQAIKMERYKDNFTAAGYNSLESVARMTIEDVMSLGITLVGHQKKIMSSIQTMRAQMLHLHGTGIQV
Ephrin type-A receptor 4 (Homo sapiens), sequence (P54764 whole entry): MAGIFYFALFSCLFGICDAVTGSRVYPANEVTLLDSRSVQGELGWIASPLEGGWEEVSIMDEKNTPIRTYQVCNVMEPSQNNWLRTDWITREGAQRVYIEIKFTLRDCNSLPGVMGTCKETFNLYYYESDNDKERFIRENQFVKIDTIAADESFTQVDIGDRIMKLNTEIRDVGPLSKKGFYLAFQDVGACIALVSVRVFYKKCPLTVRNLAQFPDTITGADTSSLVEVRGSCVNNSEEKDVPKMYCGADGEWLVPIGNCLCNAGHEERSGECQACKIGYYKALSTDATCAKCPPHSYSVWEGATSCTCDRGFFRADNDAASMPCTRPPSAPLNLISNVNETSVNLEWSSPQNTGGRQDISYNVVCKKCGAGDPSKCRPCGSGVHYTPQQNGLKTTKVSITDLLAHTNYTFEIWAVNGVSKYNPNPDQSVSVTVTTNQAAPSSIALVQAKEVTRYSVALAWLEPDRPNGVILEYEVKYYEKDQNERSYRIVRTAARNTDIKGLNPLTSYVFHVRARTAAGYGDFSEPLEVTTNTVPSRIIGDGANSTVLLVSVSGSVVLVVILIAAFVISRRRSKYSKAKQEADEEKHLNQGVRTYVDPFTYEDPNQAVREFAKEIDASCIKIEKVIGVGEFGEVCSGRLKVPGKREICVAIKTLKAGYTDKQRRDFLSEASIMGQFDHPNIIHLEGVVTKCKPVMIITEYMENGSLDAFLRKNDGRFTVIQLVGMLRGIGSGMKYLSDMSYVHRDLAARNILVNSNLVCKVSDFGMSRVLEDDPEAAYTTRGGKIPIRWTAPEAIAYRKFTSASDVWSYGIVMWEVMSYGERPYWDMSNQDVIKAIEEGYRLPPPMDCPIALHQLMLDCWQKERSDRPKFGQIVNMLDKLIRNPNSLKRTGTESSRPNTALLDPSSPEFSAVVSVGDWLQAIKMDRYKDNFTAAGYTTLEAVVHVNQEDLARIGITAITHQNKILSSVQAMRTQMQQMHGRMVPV

c1ccc(-c2n[nH]cc2-c2ccnc3ccccc23)nc1
residual activity [1]: 78%
residual activity [2]: 103%
residual activity [3]: 109%
residual activity [4]: 103%
residual activity [5]: 94%
residual activity [6]: 91%
residual activity [7]: 95%
residual activity [8]: 97%
residual activity [9]: 104%
residual activity [10]: 105%
residual activity [11]: 102% (inactive)
residual activity [12]: 137%
residual activity [13]: 109%
residual activity [14]: 105%
residual activity [15]: 98%
residual activity [16]: 98%
